Data: PubChem BioAssay (NCI)
Several values for one entry are separate records, joined by “and”; a condition that tells them apart may be missing. Equal values may be shown once. This is part of a sample that, as a whole, favours compounds with a hit. Of some 79,000 tested, about 15% had one in any assay. Values without a mark were called inactive. Activity calls are given as the source filed them. No stated cut-off is given here; in the data, active means growth inhibition above about 70%; inactive means the rest. Where a SMILES comes first, the peptide text is derived from it. The star is where a group is joined. Cbz = O=C(OCc1ccccc1)*

Key:
[1] = NCI Yeast Anticancer Drug Screen. Data for the rad50 strain (AID 155);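 further: 0% = growth of vehicle-only cultures of the same strain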; conditions: S. cerevisiae rad50 strain growth inhibition, stronger effect = higher value; at 50.0 µM unless noted
Outline: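 Relative growth inhibition (compound vs vehicle) was measured in yeast with a defined repair-gene alteration.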

[2] = NCI Yeast Anticancer Drug Screen. Data for the mec2-1 strain (AID 157); conditions: S. cerevisiae mec2-1 strain, stronger effect = higher value; at 50.0 µM unless noted
Outline: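 Strain: mec2-1 (DNA repair/cell cycle alteration). Compound exposure, then growth measured; inhibition expressed relative to vehicle.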

[3] = NCI Yeast Anticancer Drug Screen. Data for the sgs1 mgt1 strain (AID 161);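 further: 0% = growth of cultures given vehicle only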; conditions: S. cerevisiae sgs1 mgt1 strain, stronger effect = higher value; at 50.0 µM unless noted
Outline: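 Genetically altered yeast, compound exposure, growth inhibition relative to vehicle.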

[4] = NCI Yeast Anticancer Drug Screen. Data for the cln2 rad14 strain (AID 165);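 further: 0% = growth equal to vehicle treated cultures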; conditions: S. cerevisiae cln2 rad14 strain, stronger effect = higher value; at 50.0 µM unless noted
Outline: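 Compounds are applied to the cln2 rad14 yeast strain, and growth is then compared with that of vehicle-treated cultures to give inhibition.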

[5] = NCI Yeast Anticancer Drug Screen. Data for the bub3 strain (AID 167); conditions: S. cerevisiae bub3 mutant strain, stronger effect = higher value; at 50.0 µM unless noted
Outline: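 Screening used yeast with an engineered genetic alteration affecting cell cycle control. Compound-exposed cultures were compared with vehicle cultures, and reduced growth was taken as inhibition.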

[6] = NCI Yeast Anticancer Drug Screen. Data for the mlh1 rad18 strain (AID 175); conditions: S. cerevisiae mlh1 rad18 strain growth inhibition, stronger effect = higher value; at 50.0 µM unless noted
Outline: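 Read-out is yeast growth inhibition, calculated against vehicle-only controls. The compound was applied to a strain engineered with DNA damage repair alterations.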

Row | Compound | growth inhibition [1] | growth inhibition [2] | growth inhibition [3] | growth inhibition [4] | growth inhibition [5] | growth inhibition [6]
1 | Cc1ccc(=O)[nH]n1 | -3.25% and -31.6% | -21.7% and -16.3% | -9.8% and -17.8% | -8.35% and -28.9% | -16.1% and -27.5% | 3.75% and -20%
2 | CCN1CCNC(c2ccccc2)C1(C)C (stereo unspecified) | -2.35% | -5.45% | -10% | -15.7% | -5.95% | 3.4%
3 | COC(=O)[C@]1(c2ccc(N(C)C)cc2OC)C[C@@H]2CCCN(CCc3c1[nH]c1ccccc31)C2 | -5.8% | -4.35% | -11.5% | 18.4% | -0.65% | 21.6%
4 | Cc1ccc(S(=O)(=O)C2OC(CO)C(O)C(O)C2O)cc1 (stereo unspecified) | -11.5% | -16.6% | -5.55% | -21.1% | 14.9% | -6.25%
5 | Cc1cc(O)c(C)c(C)c1O | -4.1% | -12.6% | -6.95% | -12.4% | 4% | 8.85%
6 | COc1ccc(/C=C2\N=C(N3CCCC(CO)C3)NC2=O)cc1 (stereo unspecified) | -35.1% | -2.4% | 8.3% | 1.9% | -3.85% | -34%
7 | COc1ccccc1C(=O)Oc1ccc(OC(=O)c2ccccc2OC)c(C(C)=O)c1 | 16.6% | -1.85% | 0% | 3.25% | 20.2% | 35.4%
8 | O=C(c1ccccc1)c1ccc2c(Cl)ccc3c2c1CC3 | -2.8% | -21.3% | -9.75% | 12.8% | 7.6% | -8.45%
9 | BrC(Br)(Br)Br | 74% (active) | 12.6% | 31.8% | -19.6% | 27.4% | 57.2%
10 | CC(C)C(=O)NS(=O)(=O)c1ccccc1 | -14.6% | -3.8% | 0.5% | -7.55% | -14.4% | -27.9%
11 | NC(=O)Cc1ccc2c3c(cccc13)CC2 | 15.4% | 5.45% | 2.45% | -34.2% | 11.8% | 9.05%
12 | COc1cc2c(cc1OC)C1Cc3ccccc3CCN1CC2 (stereo unspecified) | -23.4% | -7.1% | -16.8% | -23.8% | -9.95% | -19.4%
13 | COc1ccc2nc3cc([N+](=O)[O-])ccc3c(NCCCN(C)C)c2c1 | 7.05% | -1.9% | 45.4% | 20.9% | 8.25% | 5.4%
14 | CCSC1C(O)C(CO)OC1n1cnc2c(=S)nc[nH]c21 (stereo unspecified) | -3.65% | -28.7% | -2% | 2.6% | 5% | 0.2%
15 | COc1cccc2c1C(=O)c1c(O)c(CCl)cc(OC)c1C2=O | 16.9% | -4.6% | 20.9% | -33% | 5.6% | 14.9%
16 | COc1ccc(CCNS(=O)(=O)c2c(C)c(C)c(C)c(C)c2C)cc1OC | -2.2% | -20.6% | 5.1% | 21.1% | 21.2% | 6.8%
17 | CSc1ccc(C2NC(=O)NC2=O)cc1 (stereo unspecified) | -10.2% | -14.6% | -1.95% | -9% | 4.95% | -10.1%
18 | COc1ccc(-[n+]2nc(S(=O)(=O)O)c(/C=C/c3ccc(N(C)C)cc3)cc2C#N)cc1 | -13.8% | -9.05% | 20.1% | 6.65% | 5.85% | -9.5%
19 | COC(=O)C(CC(C)C)NC(=O)C(CC(N)=O)NC(=O)C(NC(=O)OCc1ccccc1)C(C)C (stereo not drawn) (Cbz-Val-Asn-Leu-OMe; configuration not given here) | 38.1% | 24.5% | 8.9% | 14.7% | 9.3% | 36.5%
20 | O=C(O)NC(=O)c1cc([N+](=O)[O-])ccc1COC1CCCCO1 (stereo unspecified) | 5.95% | -0.85% | 2.55% | -11.7% | 14.9% | 0.75%
21 | CCn1c2ccccc2c2ccccc21 | 27.2% | -6% | -10.2% | 13.8% | -8.15% | 17.4%

Row | Compound | growth inhibition [1] | growth inhibition [2] | growth inhibition [3] | growth inhibition [4] | growth inhibition [5] | growth inhibition [6]
22 | FC(F)(F)COP1(OCC(F)(F)F)=NP(OCC(F)(F)F)(OCC(F)(F)F)=NP(OCC(F)(F)F)(OCC(F)(F)F)=N1 | -1.2% | 14.3% | -5.15% | -4.55% | -3.45% | 6.8%
23 | O=[N+]([O-])c1c[nH]c2ncnc(Cl)c12 | 4.25% | 0.6% | 0.35% | -6.8% | -3% | 6.8%
24 | CC(=O)OCC1OC(n2c(-c3ccc(C)cc3)cc(-c3ccco3)c(C#N)c2=O)C(OC(C)=O)C(OC(C)=O)C1OC(C)=O (stereo unspecified) | 10.6% and -5.75% | 10.6% and -5.75% | 20.6% and 4.95% | 13.5% and -16.8% | 27.4% and -4.4% | 14.4% and 9.7%
25 | CSC(=S)N/N=C(\C)c1cccs1 | 7.05% | 1.85% | 4.75% | -50.9% | -47.5% | 10.8%
26 | C=CCOCn1cnc2c(N)ncnc21 | -35.9% | -59.9% | -24.1% | -0.6% | -11.3% | -36%
27 | O=C(O)C1Cc2c([nH]c3ccccc23)CN1 (stereo unspecified) | 8.45% | -10.9% | 11.6% | 2.25% | 24.1% | 9.25%
28 | O=C(Nc1ccccc1Cl)c1cc2cc(N=Nc3ccc(Br)cc3)ccc2oc1=O | 0.55% | 9.75% | -3.8% | 9.6% | -7.05% | -3.5%
29 | COc1ccc(-c2sc(/N=C/c3ccc(N(C)CCC#N)cc3)c(C#N)c2C)cc1OC | 4% | -1.05% | 28.1% | 16.4% | 18.3% | 15.3%
30 | CC(C)(O)CCNc1ncnc2c1ncn2C1OC(CO)C(O)C1O (stereo unspecified) | 2% | -1.75% | 9.7% | -6.8% | 13.9% | 13.8%
31 | Cc1ccc(S(=O)(=O)OCCN(CCOS(=O)(=O)c2ccc(C)cc2)c2cccc([N+](=O)[O-])c2)cc1 | 22.9% | 8.85% | 7.85% | 22.4% | -0.3% | 21.4%
32 | CN(C)c1ccc(C=Nc2c(N)n(C)c(=O)n(C)c2=O)cc1 | -12.3% | -0.2% | -11.2% | -32.7% | -9.45% | -2.9%
33 | CC(=O)OCC1OC(OC(C)=O)C(OC(C)=O)C(OC(C)=O)C1OC(C)=O (stereo unspecified) | -0.8% and 33.3% | 0.25% and 9.6% | -17.5% and 21.1% | -30.9% and 11.5% | -14.4% and 5.45% | -26.1% and 8.9%
34 | Cc1ccc(C(=O)/C=C/C(=O)c2ccc(C)cc2)cc1 | 4.55% | 29.9% | 19.2% | 19.9% | 14.9% | 3.8%
35 | O=C(O)C1(F)CC1(c1ccccc1)c1ccccc1 (stereo unspecified) | -4.7% | 9.7% | 14.5% | -38.2% | 5.6% | -7.8%
36 | CCOC(=O)c1cnc2sc3ccc4ccccc4c3n2c1=O | 51.9% | 23.4% | 61% | 36.1% | 51.3% | 60.7%
37 | CC(=O)N1C(=O)C2(c3ccccc31)c1cccc3c1C(=C1C(=O)OC(=O)C12)C(=O)N3C(C)=O (stereo unspecified) | 64.5% | 22.4% | 52.3% | 9.55% | 8.85% | 48.1%
38 | O=S(=O)(O)c1ccc(Nc2ccccc2)cc1 | -1.2% and 5.95% | -38.8% and -24.1% | -11% | -18.3% | 2% | -20.9% and 6.2%
39 | O=C(CO)C(O)C(O)C(O)C(O)CO (stereo unspecified) | 19.2% and -6.1% | 4.7% and 1.6% | 20.3% and 3.4% | -1.1% and -1.05% | 32.5% and -3.2% | 20.9% and 5.8%
40 | CC(=Nc1cccc(Cl)c1)c1ccncc1 | -44% | -10.2% | -24.6% | -21.2% | -6.05% | -10.8%
41 | CC/C=C/C(CC)(C(=O)OCC)C(=O)OCC | 5.45% | -15.8% | -6.7% | -2% | -16.3% | -20.1%
